Bioassay records as filed in PubChem.
TDP1 cell noCPT: qHTS for Inhibitors of human tyrosyl-DNA phosphodiesterase 1 (TDP1): qHTS in cells in absence of CPT. Potency, µM (series often up to 46.2 µM), actives largely listed as inhibitors. 420,000 compounds, 15% hits. DT40 Tdp1-/- hTDP1 cells, no CPT, ATP luminescence, 48 h; further: nearly all actives have a fitted effect of over 55% in size
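DT40 Tdp1-/-;hTDP1 cells, no CPT (DMSO vehicle only), 400 cells/well; compounds pin-transferred; ≥48 hr, 37 °C; CellTiter-Glo 30 min RT dark, luminescence read.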
TDP1 inh: inhibitors of human tyrosyl-DNA phosphodiesterase TDP1. Q9NUW8. AID 485290. Potency, µM (series often up to 130 µM), actives largely listed as inhibitors. recombinant TDP1, AlphaScreen DNA substrate cleavage. 350,000 compounds, 0.28% hits; further: nearly all actives have a fitted effect of over 40% in size
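Compounds were preincubated with Tdp1 (1 nM final) for 15 min at room temperature before substrate (15 nM final) started a 5 min reaction; beads (10 ug/ml final) were then added for 10 min before AlphaScreen detection.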
TDP1 cell CPT: DT40-hTDP1 cell growth loss with CPT | chicken DT40 Tdp1-/-;hTDP1 cells + 20 nM CPT, ATP luminescence, 48 h | Potency, µM (titrated, usually from 46.2 µM), most hits filed as inhibitors | 420,000 compounds, 12% hits; further: nearly all actives have a fitted effect of over 55% in size
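Chicken DT40 Tdp1-/- cells stably complemented with human TDP1 were seeded at 400 cells/well in medium containing 20 nM camptothecin, exposed to pin-transferred compounds, and grown at 37 °C for at least 48 hr. Viability was read as ATP luminescence.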
RORgamma inh: inhibitors of mouse ROR gamma transcriptional activity. P51450. Drosophila S2 Gal4-RORgamma UAS-luciferase reporter, 20 h. Potency, µM (series often up to 53.6 µM), actives largely listed as inhibitors. 310,000 compounds, 5.4% hits; further: nearly all actives have a fitted effect of over 60% in size
Target sequence (P51450 whole entry, looked up, the tested form may be a part): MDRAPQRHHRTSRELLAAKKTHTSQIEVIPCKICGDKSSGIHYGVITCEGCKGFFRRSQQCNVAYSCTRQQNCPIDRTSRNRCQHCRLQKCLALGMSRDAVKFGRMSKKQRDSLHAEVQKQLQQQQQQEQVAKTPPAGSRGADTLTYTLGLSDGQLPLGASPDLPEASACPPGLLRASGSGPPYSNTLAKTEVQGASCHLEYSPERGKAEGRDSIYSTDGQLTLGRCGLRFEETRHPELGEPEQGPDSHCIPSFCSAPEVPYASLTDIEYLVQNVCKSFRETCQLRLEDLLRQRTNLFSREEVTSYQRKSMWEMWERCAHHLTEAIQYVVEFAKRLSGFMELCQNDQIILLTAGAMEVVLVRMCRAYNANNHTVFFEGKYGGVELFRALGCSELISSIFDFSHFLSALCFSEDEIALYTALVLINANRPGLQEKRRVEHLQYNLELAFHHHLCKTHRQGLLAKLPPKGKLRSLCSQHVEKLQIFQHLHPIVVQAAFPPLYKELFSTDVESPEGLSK
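Luminescence from a UAS-regulated Photinus luciferase reporter in stably transfected Drosophila Schneider cells is measured; decreased signal marks ROR gamma inhibition. Fusion expression is induced by 700 uM copper sulfate for 20 hr.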
VP16 counter: counter-screen for ROR gamma inhibitors: Gal4-VP16 reporter; 310,000 compounds, 3.5% hits; Potency, µM (titrated, usually from 53.6 µM), most hits filed as inhibitors; Drosophila S2 Gal4-VP16 UAS-luciferase, luminescence, 20 h; AID 2546;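 further: Gal4-VP16 expression switched on by copper sulfate through the metallothionein promoter; nearly all actives have a fitted effect of over 50% in size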
Of the large screens only hits and unclear results are named; the others gave an inactive call. Rows were chosen to be rich in hits. Some 19% of all compounds tested hit in one or more screens of this group. The call rests on the fitted dose curve; in most records, active means well fitted curve in the direction sought with a large enough effect; inconclusive means small, poorly fitted or top-dose-only effect, or another doubt; inactive means no such curve, though single readings can be large; an effect the other way counts as inactive or inconclusive.

COCCNS(=O)(=O)c1ccc2c(c1)oc(=O)c1cc(S(=O)(=O)NCCOC)ccc12	none (no result: TDP1 cell noCPT, TDP1 cell CPT)
O=C(Nc1cc(Cl)ccc1Cl)c1cc(S(=O)(=O)NCCc2ccccc2)ccc1F	TDP1 cell noCPT 16µM, TDP1 cell CPT inconclusive (no result: RORgamma inh, VP16 counter)
CN(C(=O)c1cccc(NC(=O)Cc2cccc(NC(=O)C3CCCN(C(=O)C4CCC4)C3)c2)c1)C1CC1 (stereo unspecified)	TDP1 cell noCPT inconclusive (no result: TDP1 inh, RORgamma inh, VP16 counter)
C=C(Cl)COc1ccc2c(CCC)cc(=O)oc2c1	TDP1 cell noCPT inconclusive, TDP1 inh 89.1µM, TDP1 cell CPT inconclusive
CN(C(=O)c1sc2nc(N3CCOCC3)c3c(c2c1N)CCCC3)c1ccccc1	TDP1 cell noCPT 23µM, TDP1 cell CPT inconclusive
CC(=O)N(CCN1CCOCC1)Cc1cc2cc3c(cc2nc1Cl)OCO3	none
COc1ccc(/C=N/N(C)c2cc(=O)n(C)c(=O)[nH]2)cc1OC	TDP1 cell noCPT inconclusive
CN1CCN(c2ccc(C(CC(N)=O)NC(=O)c3ccccc3)cc2[N+](=O)[O-])CC1 (stereo unspecified)	none (no result: TDP1 inh)
Cc1ccsc1-c1nc(CN2C[C@@H](C)O[C@@H](C)C2)c(C)o1	TDP1 cell CPT inconclusive
CNC(=S)N(CCc1c(C)[nH]c2ccc(C)cc12)Cc1cccs1	TDP1 cell noCPT inconclusive, TDP1 cell CPT inconclusive, RORgamma inh 11.2µM, VP16 counter inconclusive
CCOC(=O)c1cc(-c2ccc3c(c2)OCCO3)nc2c1c(C)nn2CCC#N	TDP1 cell noCPT 12µM, TDP1 cell CPT inconclusive
COc1ccc(NC(=S)NCCC2=CCCCC2)cc1OC	TDP1 cell noCPT inconclusive, TDP1 cell CPT inconclusive, RORgamma inh 2.5µM, VP16 counter 13µM
COc1ccc(C(=O)C(OC(=O)c2ccccc2)c2ccccc2)cc1 (stereo unspecified)	TDP1 cell noCPT inconclusive
COc1ccc(CCNC(=O)C(=O)Nc2ccc(C)c(C)c2)cc1	none (no result: RORgamma inh, VP16 counter)
CCOc1ccc(-c2[nH]ncc2Oc2cccc(OC)c2)c(O)c1	TDP1 cell noCPT inconclusive, TDP1 cell CPT inconclusive, RORgamma inh 11.2µM, VP16 counter inconclusive
COc1cccc(C(=O)Oc2cc(N)n(S(=O)(=O)c3ccc(C)cc3)n2)c1OC	none
Cc1nc2ccc(NC(=O)c3cccc(S(=O)(=O)N4CC(C)OC(C)C4)c3)cc2s1 (stereo unspecified)	TDP1 cell noCPT 12µM, TDP1 cell CPT 7.3µM
COCCN1CCn2c(nc3cc(Nc4nnc(C)c5ccccc45)ccc32)C1	none (no result: TDP1 inh)
Cc1ccc2cccc(S(=O)(=O)Nc3c(C)n(C)n(-c4ccccc4)c3=O)c2n1	none
CCc1ccccc1N(C)S(=O)(=O)c1ccc2[nH]cc(C(=O)N3CCc4ccccc43)c(=O)c2c1	TDP1 cell noCPT 18µM, TDP1 cell CPT inconclusive
COC(=O)C(NS(=O)(=O)c1cccc(S(=O)(=O)NC(C(=O)OC)c2ccccc2)c1)c1ccccc1 (stereo unspecified)	none (no result: TDP1 inh)
O=C(CNC(=O)c1ccco1)N/N=C/c1ccc(O)cc1O	TDP1 cell noCPT inconclusive, TDP1 cell CPT inconclusive, RORgamma inh inconclusive
COc1ccc2c(=O)cc(-c3ccccc3F)oc2c1	TDP1 cell noCPT 21µM, TDP1 cell CPT inconclusive
Cc1occc1C(=O)NCCCCc1ccccc1	none
Cc1ccc(S(=O)(=O)N2[C@@H](c3ccc(Br)cc3)C(C(=O)O)=CC[C@H]2c2ccc(C(C)C)cc2)cc1	TDP1 cell noCPT inconclusive, TDP1 cell CPT inconclusive (no result: RORgamma inh, VP16 counter)
CC(C)OC(=O)CCCCCN1C(=O)CSC1=S	none
Cc1cc(C(=O)OC(C)C(=O)Nc2cccc(Cl)c2)on1 (stereo unspecified)	none (no result: RORgamma inh, VP16 counter)
COc1nc(N)c(C#N)c(-c2ccc(N(C)CCC#N)cc2)c1C#N	TDP1 cell noCPT 7.31µM, TDP1 cell CPT 18.4µM (no result: TDP1 inh)
COc1cc(C(=O)Nc2ccc3c(c2)nc(C)n3C)cc(OC)c1OC	TDP1 cell noCPT 3.26µM, TDP1 cell CPT 4.11µM (no result: TDP1 inh)
COc1ccc2c(c1)Cc1cc(NC(=O)c3ccccc3-c3ccccc3C(=O)O)ccc1-2	none (no result: TDP1 inh, RORgamma inh, VP16 counter)
CCCCn1c(SCC2CCCO2)nc2cc(S(N)(=O)=O)ccc21 (stereo unspecified)	TDP1 cell noCPT inconclusive, RORgamma inh inconclusive
O=C(CN1C(=O)NC2(CCCCCC2)C1=O)Nc1ccc(OC(F)(F)F)cc1	TDP1 cell noCPT 9.2µM, TDP1 cell CPT 15µM (no result: TDP1 inh, RORgamma inh, VP16 counter)
CCOC(=O)CSC1=C(C#N)C(c2ccccc2OCC)C(C#N)C(=O)N1 (stereo unspecified)	TDP1 cell noCPT 18.4µM, TDP1 cell CPT 14.6µM
COc1cccc(OC)c1C(=O)NC(=S)Nc1ccc2c(c1)OCCO2	TDP1 cell noCPT inconclusive, RORgamma inh 13µM
O=C(CNC(=O)c1ccccc1Br)N/N=C/c1ccccc1O	TDP1 cell noCPT 23.1µM, TDP1 cell CPT inconclusive, RORgamma inh 3.16µM, VP16 counter inconclusive
C=CCc1c(C)nc(C)nc1N/N=C/c1ccc([N+](=O)[O-])cc1	TDP1 cell noCPT 16.4µM, TDP1 cell CPT inconclusive, RORgamma inh 11.2µM
COc1cc2c(cc1OC)C(COc1ccc([N+](=O)[O-])cc1)N(C(C)=O)CC2 (stereo unspecified)	TDP1 cell noCPT 18µM, TDP1 cell CPT 23µM (no result: TDP1 inh)
O=C(c1cc(-c2cccc(O)c2)on1)N1CCN(C(c2ccccc2)c2ccccc2)CC1	TDP1 cell noCPT 13µM, TDP1 cell CPT 20.6µM, VP16 counter inconclusive
CCC(C)Sc1ccc([C@H]2N[C@@](CC(C)C)(C(=O)OC)[C@H]3C(=O)N(CC)C(=O)[C@@H]23)cc1 (stereo partly specified)	TDP1 cell noCPT inconclusive, TDP1 cell CPT inconclusive (no result: RORgamma inh, VP16 counter)
Cc1ccc(/C=C/C(=O)N(Cc2cccs2)C2CCS(=O)(=O)C2)cc1 (stereo unspecified)	TDP1 cell noCPT 20.6µM, TDP1 cell CPT inconclusive
COc1ccccc1CCn1cnc(-c2ccc(Br)cc2)c1C(C)C	TDP1 cell noCPT 18.4µM, TDP1 cell CPT 14.6µM (no result: TDP1 inh, RORgamma inh, VP16 counter)
Cc1cc(C)cc(Cn2c3ccc(NC(=O)NCCc4cccs4)cc3c(=O)n2C)c1	TDP1 cell noCPT inconclusive, TDP1 cell CPT 16µM (no result: TDP1 inh, RORgamma inh, VP16 counter)
O=C(CN1C(=O)NC2(CCCC2)C1=O)Nc1ccc(OC(F)(F)F)cc1	none
CN(Cc1ccccc1)C(=O)COC(=O)c1cc(-c2ccc(Cl)s2)nc2ccccc12	none
COc1ccc(NC(=O)c2sc3nc(N4CCOCC4)c4c(c3c2N)CCCC4)cc1	none (no result: TDP1 inh, RORgamma inh, VP16 counter)
